This passage reports z-score and composite z-score results from PubChem BioAssay.

The nature of test [1]: HepG2 liver cancer cell viability effects, profiling panel, resazurin fluorescence, 24 h, PK04 Diversity Set (AID 1172). The following applies: higher = more signal. (Alamar Blue is a resazurin reagent that responds to reducing activity.)
Test [2] can be described thus: basal S. cerevisiae growth modulation, no modifier, primary screen, OD600, strain BY4716, 24 h, basal condition (AID 1173). The note with it: OD600, 24 h, higher = more signal, called active from +8 up or from −8 down.
Test [3] is described as follows: MM1S myeloma cell viability, profiling panel, resazurin fluorescence, basal, 24 h, PK04 Diversity Set (AID 1174).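 Also: MM1S multiple myeloma cell line.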 The following applies: higher = more signal, called active from +8 up or from −8 down.
Test [4] has as its target Dihydroorotate dehydrogenase (quinone), mitochondrial (Plasmodium falciparum (isolate 3D7)) (UniProt Q08210). Briefly: PfDHODH enzyme inhibitors, primary screen, biochemical, C-terminal His tag, absorbance 600 nm (AID 1175).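 Also: recombinant parasite enzyme with a five histidine tag at its C terminus.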 The following applies: DCIP absorbance 600 nm, higher = more signal, called active from +8 up or from −8 down.
Test [5] in a line: P. aeruginosa biofilm formation inhibitors, primary screen, strain PAO1, LB-PBS medium, absorbance 600 nm (AID 1176). The following applies: P. aeruginosa PAO1 growth/biofilm, A600, 12 h; higher = more signal.
Test [6] is described as follows: S. cerevisiae RM11-1a growth modifiers, primary screen, strain RM11-1a, OD600, basal, 24 h (AID 1177).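 Also: cultures grown under basal conditions with no added stressor.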 The following applies: OD600, 24 h, higher = more signal, called active from +8 up or from −8 down.
Test [7] can be described thus: E. coli acrAB mutant growth effects, primary screen, E. coli filamentation inducers, strain DRC39, OD650, 24 h (AID 1178).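 Also: growth measured as culture turbidity by optical density at 650 nm.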 The following applies: higher = more signal, called active from +8 up or from −8 down.
Test [8] is described as follows: E. coli acrAB mutant growth effects, primary screen, E. coli filamentation inducers, strain DRC39, OD650, 48 h (AID 1179).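 Also: screen aims at cell division blockers that make cells filament.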 The note with it: E. coli DRC39 delta-acrAB growth, higher = more signal, called active from +8 up or from −8 down.
Test [9] can be described thus: RPMI8226 myeloma cell viability, profiling panel, resazurin fluorescence, basal, 24 h, PK04 Diversity Set (AID 1180).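 Also: RPMI8826 multiple myeloma cell line at 5000 cells per well.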 The note with it: higher = more signal.
The target of test [10] is E3 ubiquitin-protein ligase XIAP (Homo sapiens) (UniProt P98170). Put plainly: XIAP binders, primary screen, biophysical, small-molecule microarray, fluorescence 635 nm (AID 1181).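 Also: score merges 667 nm emission and signal to noise over triplicate slides.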 The note with it: small-molecule microarray binding, higher = more signal.
E3 ubiquitin-protein ligase XIAP (Homo sapiens), sequence (P98170 whole entry, looked up): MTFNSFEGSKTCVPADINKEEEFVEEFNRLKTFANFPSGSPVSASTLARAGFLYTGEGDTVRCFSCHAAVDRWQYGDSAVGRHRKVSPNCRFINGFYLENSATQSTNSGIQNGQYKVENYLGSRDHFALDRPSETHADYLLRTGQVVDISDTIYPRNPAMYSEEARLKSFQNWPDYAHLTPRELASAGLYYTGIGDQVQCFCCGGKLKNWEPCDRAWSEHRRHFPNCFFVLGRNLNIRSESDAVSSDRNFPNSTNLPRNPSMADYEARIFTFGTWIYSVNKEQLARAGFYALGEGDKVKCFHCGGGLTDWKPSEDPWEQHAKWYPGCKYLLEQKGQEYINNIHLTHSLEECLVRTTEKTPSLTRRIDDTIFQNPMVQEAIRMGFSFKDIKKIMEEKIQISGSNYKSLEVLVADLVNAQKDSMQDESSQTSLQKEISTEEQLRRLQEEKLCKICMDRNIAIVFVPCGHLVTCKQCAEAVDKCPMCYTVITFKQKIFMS
Test [11] has as its system XIP peptide (Xip251-270) binding. Put plainly: small-molecule binders of XIP peptide, primary screen, biochemical, small-molecule microarray, fluorescence 635/667 nm, 0.1 µg/mL protein (AID 1182). The note with it: fluorescent protein binding, 635 nm, higher = more signal, called active from +8 up or from −8 down.
The next test concerns XIP peptide (Xip251-270). Put plainly: small-molecule binders of XIP peptide, primary screen, biochemical, small-molecule microarray, fluorescence 635/667 nm, 0.5 µg/mL protein (AID 1183). The following applies: small-molecule microarray binding, fluorescence 635 nm; higher = more signal.
The nature of test [12]: Plasmodium falciparum growth inhibition, primary screen, strain 3D7, DAPI fluorescence, 100 nL (AID 1184).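 Also: parasites grown inside human red blood cells in medium with human serum.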 The note with it: P. falciparum 3D7 growth, 3 d, higher = more signal.
Test [13] concerns the target Homeobox protein Hox-A13 (Mus musculus) (UniProt Q62424). Briefly: inhibitors of HoxA13-DNA binding, primary screen, biochemical, fluorescence polarization, labeled oligonucleotide (AID 1185). The following applies: 15 min, higher = more signal, called active from +8 up or from −8 down. For orientation: In fluorescence polarisation assays a small probe gives low polarisation when free and higher when bound to something large.

The nature of test [14]: inhibitors of hydroxyurea-induced Chk1 phosphorylation, primary screen, imaging, HeLa, phospho-Chk1 antibody, percent positive cells (AID 1186). The note with it: hydroxyurea-induced phospho-Chk1 immunofluorescence imaging, higher = more signal.
A short description of test [15]: inhibitors of hydroxyurea-induced Chk1 phosphorylation, primary screen, imaging, HeLa, phospho-Chk1 nuclear intensity (AID 1187). The note with it: hydroxyurea-induced phospho-Chk1 immunofluorescence imaging, higher = more signal.

Calls of active or inactive are those of the source. Unless noted, no rule for the calls is given here.

Homeobox protein Hox-A13 (Mus musculus), sequence (Q62424 whole entry, looked up): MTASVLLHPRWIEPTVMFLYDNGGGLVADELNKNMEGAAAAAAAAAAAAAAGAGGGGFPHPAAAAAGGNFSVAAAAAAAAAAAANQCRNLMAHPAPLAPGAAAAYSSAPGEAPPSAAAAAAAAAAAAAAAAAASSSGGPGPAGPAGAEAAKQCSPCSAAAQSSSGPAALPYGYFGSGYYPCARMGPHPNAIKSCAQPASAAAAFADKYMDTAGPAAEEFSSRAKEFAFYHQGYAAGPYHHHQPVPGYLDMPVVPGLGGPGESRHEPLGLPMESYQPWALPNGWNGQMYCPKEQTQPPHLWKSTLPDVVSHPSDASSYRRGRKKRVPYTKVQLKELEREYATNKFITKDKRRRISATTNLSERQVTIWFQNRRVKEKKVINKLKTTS
Dihydroorotate dehydrogenase (quinone), mitochondrial (Plasmodium falciparum (isolate 3D7)), sequence (Q08210 whole entry, looked up): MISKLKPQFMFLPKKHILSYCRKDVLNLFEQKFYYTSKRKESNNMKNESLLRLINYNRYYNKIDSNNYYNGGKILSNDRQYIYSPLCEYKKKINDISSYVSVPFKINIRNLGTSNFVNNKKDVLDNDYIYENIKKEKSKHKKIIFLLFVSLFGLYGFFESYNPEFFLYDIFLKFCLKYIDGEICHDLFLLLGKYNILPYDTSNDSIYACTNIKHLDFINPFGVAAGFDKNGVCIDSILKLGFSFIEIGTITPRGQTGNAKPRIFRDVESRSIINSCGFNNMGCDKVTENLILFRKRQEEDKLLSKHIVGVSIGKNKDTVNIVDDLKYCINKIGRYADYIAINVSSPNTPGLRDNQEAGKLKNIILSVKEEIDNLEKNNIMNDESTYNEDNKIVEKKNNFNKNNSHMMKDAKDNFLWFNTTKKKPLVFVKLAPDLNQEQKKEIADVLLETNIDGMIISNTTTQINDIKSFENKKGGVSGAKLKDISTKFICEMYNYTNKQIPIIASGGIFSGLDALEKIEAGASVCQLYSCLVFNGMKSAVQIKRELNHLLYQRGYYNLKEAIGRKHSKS

For the compound `COc1ccc(C(=O)Nc2cccc(CN3C(=O)[C@@]4(O[C@@H](CC(=O)N5CCC[C@H]5CO)[C@H]([Si](C)(C)c5ccc(OC)cc5)[C@H]4C)c4ccccc43)c2)cc1`, the z-score in test [1] is -0.429; in test [2], -0.0739 (inactive); in test [3] it was -1.17 (inactive); in [5], 1.03 (inactive); in test [6], 0.844 (inactive); in test [7], 0.603 (inactive). For the same compound, the z-score in test [8] is 0.274 (inactive); in [9] it was -1.25; in test [12], -2.16; in [13], -2.8 (inactive); in test [14] it was -0.142 (inactive); in test [15], 0.071 (inactive). The composite z-score in test [4] is -5.69 (inactive); in [10] it was 0.147; in test [11] it was 0.802 (inactive); with XIP peptide (Xip251-270), 0.639.
As to `O=C1C2C=CC(C(O)C3CCCCC3)N(n3cnnc3)C2C(=O)N1Cc1ccccc1` (stereo not given), the z-score was -0.308 in test [1]; 0.161 (inactive) in test [2]; -0.196 (inactive) in [3]; 0.561 (inactive) in [5]; -0.618 (inactive) in test [6]; 0.386 (inactive) in [7]. The z-score in test [8] is 1.01 (inactive); in [9], -0.513; in test [12] it was -0.902; in test [13] it was -1.8 (inactive); in test [14], 0.359 (inactive); in test [15], -0.394 (inactive). For the same compound, the composite z-score in test [4] was -0.016 (inactive); in test [10], -0.0535; in test [11] it was 0.534 (inactive); with XIP peptide (Xip251-270), -0.0061.
In the case of `Cc1ccc(S[C@]2(C(=O)NCc3ccccc3)CC(=O)N(Cc3ccccc3C(F)(F)F)[C@@H]2c2ccc(CO)cc2)cc1`, the z-score in [1] is -0.704; in test [2], -0.359 (inactive); in test [3] it was 0.103 (inactive); in test [5], 0.416 (inactive); in [6] it was -1.38 (inactive); in test [7], 0.57 (inactive). Moreover, the z-score in [8] was 1.46 (inactive); in [9] it was -0.307; in [12], 0.78; in [13] it was 0.0133 (inactive); in test [14], -0.51 (inactive); in [15], -0.393 (inactive). Besides, the composite z-score in test [4] is -1.27 (inactive); in test [10], 0.109; in [11], 0.903 (inactive); in the test on XIP peptide (Xip251-270) it was 0.599.
As for `CC(C)C(=C=CC[C@H](O)c1ccccc1OCCO)C[C@H](O)COCc1ccccc1`, the z-score is -0.0813 in test [1]; -1.07 (inactive) in test [2]; -0.271 (inactive) in test [3]; 0.731 (inactive) in test [5]; -0.154 (inactive) in test [6]; -0.145 (inactive) in [7]. Moreover, the z-score in [8] is -0.306 (inactive); in test [9], -0.921; in [12] it was -1.78; in test [13], -4.94 (inactive); in test [14] it was 0.233 (inactive); in test [15], -0.371 (inactive). The composite z-score in test [4] is -2.12 (inactive); in [10], 0.17; in [11], -0.182 (inactive); in the test on XIP peptide (Xip251-270) it was 0.619.
Consider `NCCCCCCNC(=O)[C@@H]1C[C@@H]2C(=O)N3CCC[C@H]3C(=O)N2[C@@H]1c1cccc(OCCO)c1`, for which the z-score is 0.158 in [1]; -1.44 (inactive) in test [2]; 0.711 (inactive) in test [3]; -1.23 (inactive) in test [5]; -0.853 (inactive) in test [6]; 0.699 (inactive) in [7]. The z-score in [8] is 0.768 (inactive); in test [9] it was -0.0931; in [12], -0.772; in test [13] it was -4.9 (inactive); in [14] it was -0.705 (inactive); in test [15], -0.405 (inactive). The composite z-score was 0.101 (inactive) in [4], -0.0172 in test [10], 2.08 (inactive) in test [11] and 0.2 in the test on XIP peptide (Xip251-270).
Regarding `COCCOC(=O)N1C(=O)[C@@]2(c3cc(C#CCC(C(=O)OC)C(=O)OC)ccc31)[C@H](c1ccc(O)cc1)N1[C@H](c3ccccc3)[C@H](c3ccccc3)OC(=O)[C@H]1[C@@H]2C(=O)Nc1nc2ccccc2s1`, the z-score in [1] is 0.623; in test [2], -0.146 (inactive); in test [3] it was -1.05 (inactive); in test [5] it was 0.321 (inactive); in test [6], 0.559 (inactive); in [7], -0.709 (inactive). The z-score is -0.961 (inactive) in test [8]; -0.157 in test [9]; -1.43 in test [12]; -2.2 (inactive) in test [13]; 0.03 (inactive) in test [14]; 0.0087 (inactive) in [15]. Besides, the composite z-score in test [4] is -1 (inactive); in test [10] it was -0.138; in test [11] it was 1.49 (inactive); in the test on XIP peptide (Xip251-270), 0.853.
With `C=C(CCCC)C(=O)CC[C@@H](OC(=O)c1ccccc1-c1ccccc1C(=O)O)c1ccccc1OCCO`, the z-score in test [1] is -0.174; in test [2] it was -2.49 (inactive); in test [3], -0.608 (inactive); in test [5], 0.118 (inactive); in [6] it was -1.61 (inactive); in test [7] it was 0.625 (inactive). Moreover, the z-score in test [8] was 0.403 (inactive); in test [9] it was -1.49; in test [12], -2.92; in [13], -6.26 (inactive); in [14] it was 0.779 (inactive); in test [15], 1.38 (inactive). The composite z-score in [4] is -1.35 (inactive); in [10], 0.269; in test [11] it was 0.721 (inactive); with XIP peptide (Xip251-270) it was 0.145.
For `O=C(NC1CC1)[C@@H]1c2ccccc2C(=O)N(Cc2ccc(OC(F)(F)F)cc2)[C@H]1c1ccc(CO)cc1`, the z-score in test [1] is 1.26; in [2] it was -0.327 (inactive); in [3] it was 1.23 (inactive); in [5], -0.233 (inactive); in test [6], -0.544 (inactive); in [7], 0.392 (inactive). Further, the z-score in test [8] was 1.11 (inactive); in test [9] it was 0.718; in test [12] it was 0.599; in test [13] it was -3.51 (inactive); in test [14], -0.453 (inactive); in test [15], -0.577 (inactive). The composite z-score in test [4] was 0.347 (inactive); in [10], -0.239; in test [11], 2.46 (inactive); in the test on XIP peptide (Xip251-270), 0.0303.
For `COC(=O)C(CC#Cc1ccc2c(c1)[C@]1(C(=O)N2)[C@H](C(=O)NC[C@H](O)c2ccccc2)[C@H]2C(=O)O[C@H](c3ccccc3)[C@H](c3ccccc3)N2[C@@H]1c1ccccc1OCCO)C(=O)OC`, the z-score in [1] is 0.786; in [2], 1.42 (inactive); in test [3] it was -7.38 (inactive); in [5], 1.7 (inactive); in test [6], 1.6 (inactive); in [7], 0.0386 (inactive). The z-score in test [8] was -0.477 (inactive); in [9], -6.76; in test [12], -2.33; in test [13] it was -1.39 (inactive); in test [14], 0.0062 (inactive); in test [15] it was 0.0197 (inactive). Moreover, the composite z-score in [4] is -7.26 (inactive); in [10], -0.0629; in [11], 0.0226 (inactive); in the test with XIP peptide (Xip251-270), 0.654.
`O=C1N(Cc2ccccc2)c2ccccc2C[C@@]12COC(c1ccc(OCCCO)cc1)=N2`: the z-score in [1] is 0.792; in test [2], -0.248 (inactive); in test [3], -1.61 (inactive); in [5], 1.39 (inactive); in test [6], 0.903 (inactive); in [7] it was 1.17 (inactive). For the same compound, the z-score was -0.187 (inactive) in test [8]; 0.712 in test [9]; -2.23 in test [12]; -5.21 (inactive) in test [13]; 0.0438 (inactive) in test [14]; 0.311 (inactive) in [15]. In addition, the composite z-score in test [4] was 0.0144 (inactive); in test [10], 0.0578; in test [11], 1.45 (inactive); with XIP peptide (Xip251-270) it was 0.308.
